From PubChem BioAssay (EPA / NIEHS)
“And” between values parts separate entries of the source, which are not always exact repeats. Identical values can stand only once. A structure can be active in one record and inactive in another. The source made the active and inactive calls. Rule for the calls: active = hit-call score of the fitted dose curve at least 0.9, where 1 is the maximum; inactive = score below 0.9.

Each molecule was assayed on Thrombomodulin, THBD (gene 7056) (assay: BSK_LPS_Thrombomodulin: BioMAP Diversity Plus: LPS Assay for Thrombomodulin Biomarker Activity (AID 2284296)). Conditions: primary human HUVEC with PBMC.
How it was run: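 Human umbilical vein endothelial cells co-cultured with PBMC and stimulated with LPS; cell-surface thrombomodulin measured by ELISA 24 hours after compound. Gain or loss versus DMSO; cytotoxicity checked by SRB staining in parallel cultures.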

Structure (SMILES)	outcome	AC50
Nc1nc(N)nc(-c2ccccc2)n1	inactive	–
C[N+](C)(C)CCCNS(=O)(=O)C(F)(F)C(F)(F)C(F)(F)C(F)(F)C(F)(F)C(F)(F)C(F)(F)C(F)(F)F	inactive	21.4 µM (active)
c1ccc(Nc2cccc3ccccc23)cc1	–	33.7 µM (active) and 31.2 µM (active)
CC(C)C(=O)OCCc1ccccc1	inactive	–
O=C(O)C(F)(F)C(F)(F)C(F)(F)C(F)(F)C(=O)O	inactive	–
CCCC(C)C(=O)OCC (stereo not given)	inactive	–
CC(CCC(=O)O)(c1ccc(O)cc1)c1ccc(O)cc1	inactive	–
Oc1ccccc1Cc1ccccc1O	inactive	–
CCCCCCCCCCCC(=O)N(C)CC(=O)O	inactive	–

The molecules below were run on CD69, CD69 (gene 969) (assay: BSK_LPS_CD69: BioMAP Diversity Plus: LPS Assay for CD69 Biomarker Activity (AID 2284303)). Conditions: primary human HUVEC with PBMC.
How it was run: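 Human umbilical vein endothelial cells co-cultured with PBMC under LPS stimulation, chemical exposure 24 h; cell-surface CD69 measured by ELISA and fitted in the positive direction versus DMSO.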

Structure (SMILES)	outcome	AC50
Nc1nc(N)nc(-c2ccccc2)n1	inactive	–
C[N+](C)(C)CCCNS(=O)(=O)C(F)(F)C(F)(F)C(F)(F)C(F)(F)C(F)(F)C(F)(F)C(F)(F)C(F)(F)F	inactive	30 µM (active)
c1ccc(Nc2cccc3ccccc23)cc1	–	36.5 µM (active) and 20 µM (active)
CC(C)C(=O)OCCc1ccccc1	inactive	–
O=C(O)C(F)(F)C(F)(F)C(F)(F)C(F)(F)C(=O)O	inactive	–
CCCC(C)C(=O)OCC (stereo not given)	inactive	–
CC(CCC(=O)O)(c1ccc(O)cc1)c1ccc(O)cc1	inactive	–
Oc1ccccc1Cc1ccccc1O	inactive	–
CCCCCCCCCCCC(=O)N(C)CC(=O)O	inactive	–
